Results reported in the supplement of paper PMC11732987, “Enantioselective OTUD7B fragment discovery through chemoproteomics screening and high-throughput optimisation” (Communications Chemistry, 2025).

What was measured:
Experiment in all cases: log2 ratio of Biotin-Ahx-Ub-VS probe labelling (fragment/DMSO); higher = less target engagement (more negative = stronger competition), active = hit call of the paper (q ≤ 0.05, log2 ratio ≤ -1)
Conditions in all cases: compound concentration: 200 uM; treatment time: 3 h
USP42 = molecular target: T1, USP42 (UniProt Q9H9J4)
T1 sequence (whole entry): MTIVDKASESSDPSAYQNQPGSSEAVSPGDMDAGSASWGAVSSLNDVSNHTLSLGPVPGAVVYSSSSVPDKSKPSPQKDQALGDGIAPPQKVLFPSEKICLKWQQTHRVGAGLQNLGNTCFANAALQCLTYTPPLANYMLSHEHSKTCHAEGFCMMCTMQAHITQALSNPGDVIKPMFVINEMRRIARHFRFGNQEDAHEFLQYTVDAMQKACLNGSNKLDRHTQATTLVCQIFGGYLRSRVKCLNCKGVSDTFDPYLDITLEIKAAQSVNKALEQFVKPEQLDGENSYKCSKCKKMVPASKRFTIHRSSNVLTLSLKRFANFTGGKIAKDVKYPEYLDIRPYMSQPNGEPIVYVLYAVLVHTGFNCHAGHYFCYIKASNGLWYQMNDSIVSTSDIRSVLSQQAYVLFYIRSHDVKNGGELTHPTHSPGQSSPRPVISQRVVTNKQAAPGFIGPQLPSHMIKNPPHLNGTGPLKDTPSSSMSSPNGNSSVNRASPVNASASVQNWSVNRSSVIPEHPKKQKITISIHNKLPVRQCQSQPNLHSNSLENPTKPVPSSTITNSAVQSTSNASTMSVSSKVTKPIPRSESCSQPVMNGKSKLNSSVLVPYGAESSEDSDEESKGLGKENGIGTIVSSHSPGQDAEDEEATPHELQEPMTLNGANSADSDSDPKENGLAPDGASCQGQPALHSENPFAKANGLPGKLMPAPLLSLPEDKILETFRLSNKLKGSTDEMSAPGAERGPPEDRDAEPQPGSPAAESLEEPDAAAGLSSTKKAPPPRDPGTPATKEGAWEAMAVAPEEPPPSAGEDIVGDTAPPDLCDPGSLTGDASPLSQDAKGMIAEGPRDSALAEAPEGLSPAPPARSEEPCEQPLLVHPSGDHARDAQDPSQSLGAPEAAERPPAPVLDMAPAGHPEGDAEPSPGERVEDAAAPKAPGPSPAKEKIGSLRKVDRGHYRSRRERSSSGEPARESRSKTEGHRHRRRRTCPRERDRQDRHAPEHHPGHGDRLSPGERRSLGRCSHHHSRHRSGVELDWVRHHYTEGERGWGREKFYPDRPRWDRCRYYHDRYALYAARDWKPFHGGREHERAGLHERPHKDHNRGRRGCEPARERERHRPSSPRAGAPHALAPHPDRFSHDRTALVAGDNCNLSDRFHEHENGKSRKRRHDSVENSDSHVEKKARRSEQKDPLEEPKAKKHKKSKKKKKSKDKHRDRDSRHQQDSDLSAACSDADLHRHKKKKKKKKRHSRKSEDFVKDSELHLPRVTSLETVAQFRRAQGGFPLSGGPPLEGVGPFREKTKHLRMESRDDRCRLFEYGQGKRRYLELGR
Outline: (§1)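 HEK293T lysate in Tris/CHAPS/IGEPAL buffer with protease inhibitors (495 µg per sample) was given fragment at 200 µM or vehicle for 3 h, in triplicate. It then received Biotin-Ahx-Ub-VS at 0.5 µM final for 1 h. Labelled DUBs were NeutrAvidin-enriched, digested with LysC and trypsin, and run by diaPASEF LC-MS/MS. Values are average log2 fragment/vehicle ratios by unpaired t-test on global-median-normalised Spectronaut quantities of proteins with ≥2 unique peptides.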

USP46 = USP46 (UniProt P62068)
Outline: as §1

USP47 = molecular target: T2, USP47 (UniProt Q96K76)
T2 sequence (whole entry): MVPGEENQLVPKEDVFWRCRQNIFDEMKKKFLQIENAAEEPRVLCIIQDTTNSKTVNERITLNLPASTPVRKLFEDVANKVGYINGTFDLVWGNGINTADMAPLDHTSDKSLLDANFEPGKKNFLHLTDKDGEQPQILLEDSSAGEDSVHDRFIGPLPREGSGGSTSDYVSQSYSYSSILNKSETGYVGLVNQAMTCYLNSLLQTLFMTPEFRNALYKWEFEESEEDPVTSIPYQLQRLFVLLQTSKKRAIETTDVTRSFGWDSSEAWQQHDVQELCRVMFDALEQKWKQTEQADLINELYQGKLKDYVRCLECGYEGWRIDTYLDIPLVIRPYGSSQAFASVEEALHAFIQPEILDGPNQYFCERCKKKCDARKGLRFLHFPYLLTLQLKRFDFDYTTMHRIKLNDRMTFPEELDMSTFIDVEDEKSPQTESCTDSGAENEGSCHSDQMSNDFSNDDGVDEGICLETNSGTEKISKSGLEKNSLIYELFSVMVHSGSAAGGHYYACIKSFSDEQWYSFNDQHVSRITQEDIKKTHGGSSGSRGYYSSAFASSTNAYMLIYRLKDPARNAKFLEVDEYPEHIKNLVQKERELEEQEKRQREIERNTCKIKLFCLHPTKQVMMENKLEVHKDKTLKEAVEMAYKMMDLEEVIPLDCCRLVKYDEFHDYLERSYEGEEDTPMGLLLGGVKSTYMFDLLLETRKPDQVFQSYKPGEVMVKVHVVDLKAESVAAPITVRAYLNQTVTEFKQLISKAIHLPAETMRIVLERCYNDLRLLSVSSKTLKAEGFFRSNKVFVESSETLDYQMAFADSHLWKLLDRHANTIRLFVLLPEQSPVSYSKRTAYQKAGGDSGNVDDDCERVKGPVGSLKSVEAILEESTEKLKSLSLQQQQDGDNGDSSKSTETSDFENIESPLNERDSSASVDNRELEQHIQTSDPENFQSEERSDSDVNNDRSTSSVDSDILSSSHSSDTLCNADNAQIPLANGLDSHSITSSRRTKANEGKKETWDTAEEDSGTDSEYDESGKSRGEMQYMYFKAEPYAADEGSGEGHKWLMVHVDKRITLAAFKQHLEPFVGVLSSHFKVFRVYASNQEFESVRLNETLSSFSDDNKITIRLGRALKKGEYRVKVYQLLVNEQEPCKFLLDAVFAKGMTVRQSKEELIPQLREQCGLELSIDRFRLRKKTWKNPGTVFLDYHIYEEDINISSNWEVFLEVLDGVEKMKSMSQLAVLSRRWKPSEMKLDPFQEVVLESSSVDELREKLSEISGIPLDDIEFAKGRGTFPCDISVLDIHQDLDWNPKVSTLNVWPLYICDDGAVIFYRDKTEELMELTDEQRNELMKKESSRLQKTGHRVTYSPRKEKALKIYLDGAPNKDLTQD
Outline: as §1

USP48 = molecular target: T3, USP48 (UniProt Q86UV5)
T3 sequence (whole entry): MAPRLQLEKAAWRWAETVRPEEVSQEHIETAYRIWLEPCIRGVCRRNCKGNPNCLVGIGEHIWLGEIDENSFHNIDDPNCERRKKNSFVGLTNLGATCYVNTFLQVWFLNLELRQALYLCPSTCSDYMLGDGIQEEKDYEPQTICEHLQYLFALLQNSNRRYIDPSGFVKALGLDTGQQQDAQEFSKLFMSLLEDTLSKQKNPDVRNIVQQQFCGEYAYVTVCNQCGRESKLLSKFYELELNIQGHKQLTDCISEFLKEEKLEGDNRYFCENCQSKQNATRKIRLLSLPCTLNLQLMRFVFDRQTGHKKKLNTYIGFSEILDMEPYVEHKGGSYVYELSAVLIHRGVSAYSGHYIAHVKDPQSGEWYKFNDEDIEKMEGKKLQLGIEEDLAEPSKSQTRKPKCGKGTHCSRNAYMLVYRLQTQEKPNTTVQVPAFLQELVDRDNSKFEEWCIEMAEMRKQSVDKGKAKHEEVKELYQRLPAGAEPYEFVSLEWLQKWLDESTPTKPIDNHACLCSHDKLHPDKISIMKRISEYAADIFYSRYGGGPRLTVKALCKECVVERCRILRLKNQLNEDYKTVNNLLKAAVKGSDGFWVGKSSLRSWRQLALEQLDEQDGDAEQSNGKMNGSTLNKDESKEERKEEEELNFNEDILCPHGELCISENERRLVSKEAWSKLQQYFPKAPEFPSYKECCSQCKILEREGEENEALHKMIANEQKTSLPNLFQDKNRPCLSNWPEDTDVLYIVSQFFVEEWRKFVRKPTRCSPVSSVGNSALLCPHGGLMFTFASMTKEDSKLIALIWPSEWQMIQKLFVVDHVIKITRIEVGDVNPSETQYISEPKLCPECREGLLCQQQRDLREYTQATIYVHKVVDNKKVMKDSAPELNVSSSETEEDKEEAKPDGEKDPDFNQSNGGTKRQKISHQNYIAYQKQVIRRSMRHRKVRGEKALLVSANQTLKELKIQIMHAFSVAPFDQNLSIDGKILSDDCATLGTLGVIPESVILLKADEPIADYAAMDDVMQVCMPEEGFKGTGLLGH
Outline: as §1

USP5 = molecular target: T4, USP5 (UniProt P45974)
T4 sequence (whole entry): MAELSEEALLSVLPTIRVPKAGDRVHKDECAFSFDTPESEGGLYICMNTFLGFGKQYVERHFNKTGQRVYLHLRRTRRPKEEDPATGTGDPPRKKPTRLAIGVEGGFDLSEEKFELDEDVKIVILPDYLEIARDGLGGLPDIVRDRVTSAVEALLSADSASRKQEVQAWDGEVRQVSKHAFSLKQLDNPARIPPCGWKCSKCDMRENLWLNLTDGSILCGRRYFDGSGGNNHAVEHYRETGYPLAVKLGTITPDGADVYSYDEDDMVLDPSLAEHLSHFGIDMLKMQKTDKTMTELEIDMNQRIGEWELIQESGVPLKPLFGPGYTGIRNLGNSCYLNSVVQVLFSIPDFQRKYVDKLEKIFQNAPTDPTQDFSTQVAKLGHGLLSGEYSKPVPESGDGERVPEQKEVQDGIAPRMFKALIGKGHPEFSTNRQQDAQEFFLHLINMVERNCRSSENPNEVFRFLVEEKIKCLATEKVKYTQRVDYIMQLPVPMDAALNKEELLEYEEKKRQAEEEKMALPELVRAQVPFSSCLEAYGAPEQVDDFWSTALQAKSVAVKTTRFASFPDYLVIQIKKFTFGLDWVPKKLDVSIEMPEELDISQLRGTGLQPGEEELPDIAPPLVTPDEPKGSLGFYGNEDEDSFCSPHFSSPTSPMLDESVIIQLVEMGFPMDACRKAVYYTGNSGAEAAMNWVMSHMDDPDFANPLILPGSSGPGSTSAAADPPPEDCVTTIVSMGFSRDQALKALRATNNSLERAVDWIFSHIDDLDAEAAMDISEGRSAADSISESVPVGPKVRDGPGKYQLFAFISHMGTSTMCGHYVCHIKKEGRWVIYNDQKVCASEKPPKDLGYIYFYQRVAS
Outline: as §1

USP54 = USP54 (UniProt Q70EL1)
Outline: as §1

USP7 = USP7 (UniProt Q93009)
Outline: as §1

USP8 = molecular target: T5, USP8 (UniProt P40818)
T5 sequence (whole entry): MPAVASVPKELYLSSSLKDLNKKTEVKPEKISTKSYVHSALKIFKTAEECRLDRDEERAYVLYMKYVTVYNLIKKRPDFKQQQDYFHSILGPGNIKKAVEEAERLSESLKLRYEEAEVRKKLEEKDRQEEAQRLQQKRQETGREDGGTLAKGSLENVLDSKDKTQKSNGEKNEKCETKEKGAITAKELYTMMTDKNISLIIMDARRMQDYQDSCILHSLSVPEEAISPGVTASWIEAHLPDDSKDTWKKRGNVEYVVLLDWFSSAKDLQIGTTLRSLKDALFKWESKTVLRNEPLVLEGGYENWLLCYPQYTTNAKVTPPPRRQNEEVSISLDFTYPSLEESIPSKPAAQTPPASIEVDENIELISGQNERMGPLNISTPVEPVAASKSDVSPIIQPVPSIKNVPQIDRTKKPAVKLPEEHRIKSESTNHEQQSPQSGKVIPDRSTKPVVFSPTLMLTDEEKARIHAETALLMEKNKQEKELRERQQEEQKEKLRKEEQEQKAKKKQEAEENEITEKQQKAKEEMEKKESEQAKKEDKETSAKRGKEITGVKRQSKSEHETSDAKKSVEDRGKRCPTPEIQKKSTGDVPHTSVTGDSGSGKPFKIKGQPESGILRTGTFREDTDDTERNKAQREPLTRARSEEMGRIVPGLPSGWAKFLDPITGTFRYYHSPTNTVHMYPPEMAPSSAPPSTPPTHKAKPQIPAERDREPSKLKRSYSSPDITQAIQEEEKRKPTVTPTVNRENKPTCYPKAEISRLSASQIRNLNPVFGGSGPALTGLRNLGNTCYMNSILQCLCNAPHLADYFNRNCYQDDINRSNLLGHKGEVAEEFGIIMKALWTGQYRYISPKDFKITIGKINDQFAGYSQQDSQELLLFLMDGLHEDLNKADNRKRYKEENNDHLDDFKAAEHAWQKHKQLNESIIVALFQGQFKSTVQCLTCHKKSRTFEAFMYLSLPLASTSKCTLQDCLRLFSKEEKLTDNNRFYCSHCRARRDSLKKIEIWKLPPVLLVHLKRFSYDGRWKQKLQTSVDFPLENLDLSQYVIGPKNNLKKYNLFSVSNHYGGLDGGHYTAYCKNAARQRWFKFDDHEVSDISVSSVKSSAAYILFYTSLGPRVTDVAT
Outline: as §1

Measured: log2 ratio of Biotin-Ahx-Ub-VS probe labelling

Sequence of USP46 (P62068 whole entry): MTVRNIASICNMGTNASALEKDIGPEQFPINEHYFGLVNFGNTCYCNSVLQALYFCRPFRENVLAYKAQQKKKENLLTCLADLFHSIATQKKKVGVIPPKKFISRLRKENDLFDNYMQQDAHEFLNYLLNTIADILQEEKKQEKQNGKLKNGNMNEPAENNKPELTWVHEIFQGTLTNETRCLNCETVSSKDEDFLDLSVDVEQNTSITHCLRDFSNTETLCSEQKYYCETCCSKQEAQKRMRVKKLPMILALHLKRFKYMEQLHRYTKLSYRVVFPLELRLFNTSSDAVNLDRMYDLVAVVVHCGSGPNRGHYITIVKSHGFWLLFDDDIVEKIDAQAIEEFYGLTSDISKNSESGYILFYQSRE
Sequence of USP54 (Q70EL1 whole entry): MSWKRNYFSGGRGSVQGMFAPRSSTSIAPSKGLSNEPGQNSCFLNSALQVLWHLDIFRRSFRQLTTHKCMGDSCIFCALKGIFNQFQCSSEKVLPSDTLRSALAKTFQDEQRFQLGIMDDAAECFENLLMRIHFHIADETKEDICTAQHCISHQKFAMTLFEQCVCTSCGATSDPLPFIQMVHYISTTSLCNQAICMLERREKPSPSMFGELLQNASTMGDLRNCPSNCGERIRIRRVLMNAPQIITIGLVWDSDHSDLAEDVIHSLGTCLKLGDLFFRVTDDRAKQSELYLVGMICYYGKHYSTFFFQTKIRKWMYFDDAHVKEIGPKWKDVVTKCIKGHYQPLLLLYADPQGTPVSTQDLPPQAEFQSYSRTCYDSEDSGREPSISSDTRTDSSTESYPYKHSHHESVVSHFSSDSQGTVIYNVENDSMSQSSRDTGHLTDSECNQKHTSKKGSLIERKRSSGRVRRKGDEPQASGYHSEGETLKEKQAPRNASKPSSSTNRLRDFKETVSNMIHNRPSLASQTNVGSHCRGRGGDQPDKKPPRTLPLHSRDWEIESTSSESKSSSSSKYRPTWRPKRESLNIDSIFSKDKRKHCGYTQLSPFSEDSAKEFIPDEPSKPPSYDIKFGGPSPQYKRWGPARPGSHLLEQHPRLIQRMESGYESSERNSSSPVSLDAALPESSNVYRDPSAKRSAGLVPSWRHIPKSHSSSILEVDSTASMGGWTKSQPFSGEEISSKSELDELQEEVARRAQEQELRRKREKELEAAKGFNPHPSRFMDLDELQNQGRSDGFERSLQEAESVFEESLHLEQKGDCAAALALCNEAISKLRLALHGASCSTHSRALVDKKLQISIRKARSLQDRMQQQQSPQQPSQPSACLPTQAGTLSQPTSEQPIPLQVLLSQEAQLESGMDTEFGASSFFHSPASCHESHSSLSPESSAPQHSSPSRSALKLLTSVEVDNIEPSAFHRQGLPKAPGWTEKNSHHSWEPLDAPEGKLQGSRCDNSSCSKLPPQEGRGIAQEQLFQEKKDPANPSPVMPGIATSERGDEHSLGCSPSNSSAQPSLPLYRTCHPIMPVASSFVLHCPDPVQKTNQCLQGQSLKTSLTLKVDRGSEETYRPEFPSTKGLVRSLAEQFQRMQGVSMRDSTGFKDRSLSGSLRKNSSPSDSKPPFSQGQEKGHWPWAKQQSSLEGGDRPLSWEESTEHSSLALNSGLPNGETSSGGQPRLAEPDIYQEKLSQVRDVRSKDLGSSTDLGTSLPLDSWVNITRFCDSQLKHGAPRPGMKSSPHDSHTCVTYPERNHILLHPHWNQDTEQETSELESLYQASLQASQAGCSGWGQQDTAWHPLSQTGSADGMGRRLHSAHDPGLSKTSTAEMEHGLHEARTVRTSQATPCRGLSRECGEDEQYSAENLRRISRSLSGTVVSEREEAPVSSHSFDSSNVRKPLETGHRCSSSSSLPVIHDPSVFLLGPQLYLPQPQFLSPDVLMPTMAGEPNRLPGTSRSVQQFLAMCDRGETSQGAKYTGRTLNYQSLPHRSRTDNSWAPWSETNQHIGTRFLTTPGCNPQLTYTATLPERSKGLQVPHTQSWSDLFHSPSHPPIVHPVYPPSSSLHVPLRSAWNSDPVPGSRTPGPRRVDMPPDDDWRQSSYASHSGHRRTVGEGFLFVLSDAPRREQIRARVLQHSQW
Sequence of USP7 (Q93009 whole entry, looked up): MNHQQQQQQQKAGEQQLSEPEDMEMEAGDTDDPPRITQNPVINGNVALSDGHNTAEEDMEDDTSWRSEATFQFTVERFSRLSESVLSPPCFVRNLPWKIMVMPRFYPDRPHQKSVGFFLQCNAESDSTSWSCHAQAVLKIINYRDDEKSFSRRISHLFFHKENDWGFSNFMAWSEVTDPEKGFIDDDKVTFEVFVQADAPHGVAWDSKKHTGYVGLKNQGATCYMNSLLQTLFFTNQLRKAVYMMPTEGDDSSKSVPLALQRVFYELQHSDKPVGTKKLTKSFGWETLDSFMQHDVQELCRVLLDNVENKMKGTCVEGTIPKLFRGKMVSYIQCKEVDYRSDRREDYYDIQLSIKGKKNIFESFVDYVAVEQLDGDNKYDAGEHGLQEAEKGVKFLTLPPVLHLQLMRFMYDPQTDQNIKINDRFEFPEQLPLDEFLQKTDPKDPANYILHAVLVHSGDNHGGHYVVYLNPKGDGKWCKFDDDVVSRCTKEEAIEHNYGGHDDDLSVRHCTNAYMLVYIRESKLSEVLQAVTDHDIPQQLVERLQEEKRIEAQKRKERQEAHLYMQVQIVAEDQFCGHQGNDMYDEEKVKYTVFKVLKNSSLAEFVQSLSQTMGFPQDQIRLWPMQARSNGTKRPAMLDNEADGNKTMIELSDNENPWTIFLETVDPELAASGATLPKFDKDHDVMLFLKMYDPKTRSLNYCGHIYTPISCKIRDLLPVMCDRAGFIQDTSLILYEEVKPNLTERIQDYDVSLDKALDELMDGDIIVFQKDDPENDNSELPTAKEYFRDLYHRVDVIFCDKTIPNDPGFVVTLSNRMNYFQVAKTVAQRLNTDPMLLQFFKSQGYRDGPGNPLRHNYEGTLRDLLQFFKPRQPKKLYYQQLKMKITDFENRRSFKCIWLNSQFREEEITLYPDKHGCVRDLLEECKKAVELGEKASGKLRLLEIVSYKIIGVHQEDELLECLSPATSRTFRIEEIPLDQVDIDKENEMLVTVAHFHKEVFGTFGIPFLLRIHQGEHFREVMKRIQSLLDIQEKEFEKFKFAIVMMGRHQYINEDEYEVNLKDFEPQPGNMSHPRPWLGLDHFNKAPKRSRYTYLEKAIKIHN

O=C(CCl)NCC1(c2ccccc2)CC1
inactive: USP42 -0.475 | USP46 0.0609 | USP47 -0.388 | USP48 -0.502 | USP5 0.023 | USP54 0.574 | USP7 -0.075 | USP8 -0.144
